SENP8 block-1 = blocks human SENP8 cleavage of Nedd8 substrate; 0.64% of 360,000 active; inhibition, % at 20 µM; recombinant SENP8, Nedd8 substrate fluorescence; in the data active means inhibition mostly above about 40%, no sharp cut-off; inactive means mostly below about 27%
SENP8 block-2 = blocks the human protease SENP8. inhibition, % at 10 µM. AID 2540. 1.2% of 330,000 active. purified SENP8, Z-RLRGG-aminoluciferin cleavage, luminescence; in the data active means inhibition above about 50%
HSP90 refold inh = inhibitors of HSP90 luciferase refolding in rabbit reticulocyte lysate | luciferase refolding luminescence, 3 h | 0.91% of 290,000 active | AID 1789 | inhibition, % at 5.6 µM;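 active means inhibition above the screen-wide mean plus 3 SD, computed separately per campaign, cut at about 16% in these data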;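 further: 0% = DMSO wells and 100% = 60 µM geldanamycin wells; inhibitors lower the luminescence because luciferase stays unfolded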
SENP7 inh = SENP7 protease inhibition. recombinant SENP7, Z-RLRGG-aminoluciferin luminescence, 40 min. inhibition, % at 5 µM. 1.5% of 330,000 active. AID 434973;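 active means inhibition above about 50% at the single test dose, limit read from the data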;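 further: plate controls were DMSO with enzyme for no effect and no enzyme buffer wells for full effect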
Target sequence (Q9BQF6 706-1050 limits assumed): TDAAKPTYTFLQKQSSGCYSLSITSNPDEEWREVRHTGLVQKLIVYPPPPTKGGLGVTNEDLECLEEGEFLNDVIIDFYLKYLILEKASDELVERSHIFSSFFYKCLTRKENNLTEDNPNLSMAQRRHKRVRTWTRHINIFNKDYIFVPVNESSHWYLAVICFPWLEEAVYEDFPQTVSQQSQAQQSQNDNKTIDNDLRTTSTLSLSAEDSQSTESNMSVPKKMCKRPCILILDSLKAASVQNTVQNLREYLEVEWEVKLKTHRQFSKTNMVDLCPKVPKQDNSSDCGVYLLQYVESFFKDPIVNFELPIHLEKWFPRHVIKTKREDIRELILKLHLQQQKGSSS
LGR2 antag = blocks bursicon-induced cAMP signaling via Drosophila LGR2 | 0.35% of 380,000 active | AID 720647 | inhibition, % at 9.99 µM | HEK293 LGR2, CRE-luciferase, bursicon-stimulated, 4 h;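 active means drop in luminescence signal, shown as inhibition above about 50% in the replicate tests, limit read from the data, passing the limit was not always enough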;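 further: agonist challenge used bursicon conditioned medium at about half maximal strength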
SENP6 block = inhibitors of human SENP6 protease. Recombinant SENP6 catalytic domain, aminoluciferin luminescence. inhibition, % at 10 µM. 1.8% of 330,000 active;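 active means inhibition above about 50% at the single tested dose, limit read from the data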;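 further: plate controls were DMSO wells with enzyme for no effect and DMSO wells lacking enzyme for full effect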
Starred values were filed as active, the others as inactive. Rows were chosen to be rich in hits. Some 2.3% of all compounds tested hit in one or more screens of this group.

For COc1ccc(N=[N+]([O-])c2ccc(OC)cc2)cc1 the results were SENP8 block-1 41* and LGR2 antag 72*.
Screening COc1cc(NC(=O)CN2C(=O)CN(C)C2=O)c(C)cc1[N+](=O)[O-] returned SENP8 block-1 26, SENP8 block-2 -4, HSP90 refold inh -3, SENP7 inh -8, LGR2 antag -16 and SENP6 block -5.
`Cc1cccc(C)c1NC(=O)c1cnn(-c2ccccc2)c1C` gave SENP8 block-1 15, SENP8 block-2 -3, HSP90 refold inh 3, SENP7 inh -12, LGR2 antag 11 and SENP6 block -20.
`O=[N+]([O-])c1ccc(/C=N/n2c(CO)nc3ccccc32)s1` gave SENP8 block-1 53*, SENP8 block-2 5, HSP90 refold inh 3, SENP7 inh 28, LGR2 antag 5 and SENP6 block 27.
For CCOC(=O)c1c2c(n(C)c1COC)C(=O)C(=O)c1ccc(Br)cc1-2 the results were SENP8 block-2 97*, HSP90 refold inh -1, SENP7 inh 95* and SENP6 block 96*.
Screening O=C1c2ccccc2C(=O)c2cc(N3CCCCC3)ccc21 returned SENP8 block-1 44* and LGR2 antag 97*.
CO[C@H]1CN(C)C(=O)c2cc(NC(=O)Cc3ccccc3)ccc2OC[C@H](C)NC[C@@H]1C was read as LGR2 antag -2.
For CCCNC(=O)N1CC2(CN(Cc3ccccn3)C2)c2c(n(C)c3cc(OC)ccc23)[C@@H]1CO the results were LGR2 antag -1.
Screening COC1=CC(=O)c2c(ccc3ncnc(N)c23)C1=O returned SENP8 block-1 84* and LGR2 antag 96*.
For CCC[C@H](CN[C@@H](CNC)[C@H](C)CC)NCCc1cc(C(F)(F)F)cc(C(F)(F)F)c1 the results were SENP8 block-1 16, SENP8 block-2 -2, HSP90 refold inh 1, SENP7 inh 7, LGR2 antag 63* and SENP6 block -22.
For COc1ccc(C(=O)NCCn2cc(SCC(=O)NCc3ccco3)c3ccccc32)cc1 the results were SENP8 block-1 6, SENP8 block-2 -4, HSP90 refold inh 59*, SENP7 inh -12 and SENP6 block -16.
Screening CCCNC(=O)N1CC2(CN(C)C2)c2c(n(C)c3cc(OC)ccc23)[C@H]1CO returned LGR2 antag -2.
For Cc1cccc(NC(=O)COc2ccc(Br)cc2)n1 the results were SENP8 block-1 14, SENP8 block-2 -3, HSP90 refold inh -4, SENP7 inh 18 and SENP6 block 6.
`O=C(NCc1ccc2c(c1)OCO2)c1cnc2ccccn2c1=O` gave SENP8 block-1 -48, SENP8 block-2 -3, HSP90 refold inh -2, SENP7 inh 6, LGR2 antag -8 and SENP6 block 12.
Screening CN(C)CC(=O)N[C@@H]1CC[C@@H](CCn2cc(CN(C)C)nn2)O[C@@H]1CO returned LGR2 antag 8.
Screening O=C(Nc1n[nH]c(=S)s1)c1ccc2ccccc2c1 returned SENP8 block-1 -17, SENP8 block-2 82*, HSP90 refold inh -2, SENP7 inh 63*, LGR2 antag -54 and SENP6 block 91*.
For COc1cc(N(C)C)ccc1C=c1c2ccccc2n2c1cc(-c1ccccc1)[n+]2C the results were SENP8 block-1 13 and LGR2 antag 79*.
`O=C(C[C@H]1CC[C@@H](NC(=O)Nc2cc(F)ccc2F)[C@H](CO)O1)NCc1ccc2c(c1)OCO2` gave LGR2 antag -4.
For O=C(Nc1ccccc1C(=O)Nc1ccccc1)c1cccs1 the results were SENP8 block-1 3, SENP8 block-2 2, HSP90 refold inh -1, SENP7 inh 9, LGR2 antag -18 and SENP6 block -8.
